Compound activity deposited in PubChem by Broad Institute.
miR-122 inh: miR-122 suppressors via Renilla sensor increase, primary screen, cell-based, Huh7 psiCHECK-miR122, Renilla luciferase, single point | 48 h | activation, % at 12.5 µM | 340,000 compounds, 0.14% hits | AID 623901, 2012;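 active = mean activation of 30% or more, with every replicate also reaching 30%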;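 also: higher luciferase signal means stronger suppression of miR-122 activity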
Of the large screens only hits and unclear results are named; the others gave an inactive call. The full list was thinned out, with hits kept by preference.

CN1[C@@H](CO)[C@@H]2c3ccccc3N(C(=O)Nc3cc(F)ccc3F)C[C@@H]21	miR-122 inh 33
C[C@@H]1CN([C@H](C)CO)C(=O)c2cc(-c3ccc(F)cc3)cnc2O[C@@H]1CN(C)CC1CCOCC1	none
C[C@@H]1CN([C@H](C)CO)C(=O)c2cc(-c3cccnc3)cnc2O[C@H]1CN(C)S(C)(=O)=O	none
Cc1ccccc1NC1=C/C(=N\S(=O)(=O)c2cccs2)c2ccccc2C1=O	miR-122 inh 60
CNC[C@@H]1Oc2cc(-c3cccc(F)c3)ccc2S(=O)(=O)N([C@@H](C)CO)C[C@H]1C	none
CO[C@@H]1CN(C)C(=O)c2ccc(NC(=O)CN(C)C)cc2OC[C@@H](C)N(C(=O)C2CCCCC2)C[C@H]1C	none
CC(C)CC#Cc1cnc2c(c1)C(=O)N([C@H](C)CO)C[C@H](C)[C@@H](CN(C)C(=O)NC1CCCC1)O2	none
CCCNC(=O)N(C)C[C@@H]1Oc2cc(C#CCOC)ccc2S(=O)(=O)N([C@@H](C)CO)C[C@@H]1C	none
C[C@@H]1CN([C@H](C)CO)C(=O)c2cc(NC(=O)Cc3cn(C)c4ccccc34)ccc2O[C@@H]1CN(C)S(=O)(=O)c1ccc(Cl)cc1	none
CCC(=O)N1[C@H](CO)[C@H](c2ccccc2)[C@@H]1CN(CC)C(=O)c1ccccc1	miR-122 inh 36
CC(=O)Nc1ccc(-c2cc(-c3ccc(NC(C)=O)cc3)nc(-c3ccc(NC(C)=O)cc3)n2)cc1	miR-122 inh 32
C[C@H](CO)N1C[C@H](C)[C@@H](CN(C)Cc2ccccn2)Oc2ncc(-c3ccc(F)cc3)cc2C1=O	none
C[C@H](CO)N1C[C@H](C)[C@H](CN(C)C(=O)CN(C)C)Oc2ncc(C#CC3(O)CCCC3)cc2C1=O	none
C[C@@H]1CN([C@H](C)CO)C(=O)c2cc(/C=C/c3ccccc3)cnc2O[C@H]1CN(C)C(=O)Nc1ccccc1F	none
COc1ccc(C#Cc2ccc3c(c2)O[C@H](CN(C)C)[C@@H](C)CN([C@@H](C)CO)S3(=O)=O)cc1	none
CCCC(=O)Nc1ccc2c(c1)OC[C@@H](C)N(C)C[C@@H](C)[C@@H](OC)CN(C)C2=O	none
CN1C(=O)c2cc(NC(=O)c3cccs3)ccc2OC[C@@H]2O[C@@H](CC(=O)NCCN3CCCCC3)CC[C@H]21	miR-122 inh 83
C[C@H](O)C#Cc1ccc2c(c1)O[C@@H](CN(C)Cc1ccc(-c3ccccc3)cc1)[C@@H](C)CN([C@@H](C)CO)S2(=O)=O	miR-122 inh 38
C[C@@H]1CN([C@@H](C)CO)S(=O)(=O)c2ccc(-c3cncnc3)cc2O[C@@H]1CN(C)Cc1ccccn1	none
COc1ccccc1S(=O)(=O)N(C)C[C@@H]1Oc2cc(/C=C/c3ccccc3)ccc2S(=O)(=O)N([C@@H](C)CO)C[C@H]1C	none
COc1ccc(-c2oc3ncnc(NCCCN4CCOCC4)c3c2-c2ccc(OC)cc2)cc1	miR-122 inh 38
CCC(=O)Nc1ccc2c(c1)OC[C@@H](C)N(C(=O)c1ccccc1F)C[C@H](C)[C@@H](OC)CN(C)C2=O	none
C[C@@H]1CN([C@H](C)CO)S(=O)(=O)c2ccc(-c3cccnc3)cc2O[C@H]1CN(C)Cc1ccccn1	none
CO[C@H]1CN(C)C(=O)c2cc(NS(=O)(=O)c3ccccc3)ccc2OC[C@@H](C)N(C)C[C@H]1C	none
CO[C@@H]1CN(C)C(=O)c2cc(NS(=O)(=O)c3ccccc3)ccc2OC[C@H](C)N(C)C[C@H]1C	none
CC(C)CC#Cc1ccc2c(c1)O[C@@H](CN(C)C(=O)C1CCOCC1)[C@@H](C)CN([C@@H](C)CO)S2(=O)=O	none
CC(C)C#Cc1ccc2c(c1)O[C@@H](CN(C)C(=O)CN(C)C)[C@H](C)CN([C@@H](C)CO)S2(=O)=O	none
C[C@@H]1CN([C@H](C)CO)C(=O)c2cc(Br)cnc2O[C@H]1CN(C)Cc1cccc(F)c1	none
COc1ccccc1NC(=O)N(C)C[C@H]1Oc2ncc(C#CCC(C)C)cc2C(=O)N([C@@H](C)CO)C[C@@H]1C	none
CC(C)NC(=O)N(C)C[C@H]1Oc2cc(C3=CCCCC3)ccc2S(=O)(=O)N([C@@H](C)CO)C[C@@H]1C	none
CC(=O)Nc1ccc(S(=O)(=O)Nc2cccc(-c3nc4ccccc4o3)c2)cc1	none
Cc1ccc(S(=O)(=O)NCCN2CCOCC2)c(C)c1C	none
C[C@@H]1CN([C@@H](C)CO)C(=O)c2cc(C#Cc3ccc(F)cc3)cnc2O[C@H]1CN(C)CC1CCOCC1	none
C[C@@H]1CN([C@@H](C)CO)C(=O)Cc2cc(NC(=O)C3CCCCC3)ccc2O[C@H]1CN(C)Cc1ccc(-c2ccccc2)cc1	miR-122 inh 33.0
C[C@@H]1CN([C@H](C)CO)C(=O)c2cc(C#CCc3ccccc3)cnc2O[C@H]1CN(C)Cc1ccccn1	none
